Experimental data published in PubChem BioAssay (NCATS).
Values joined by “and” are separate entries in the source; they are usually repeats but may differ in a detail not shown here. Equal entries are not always repeated. Inconclusive results are not listed. Active and inactive are the calls of the source. Calls follow the shape of the dose curve; as a rule, active = well fitted inhibition curve with a large enough effect; inconclusive = small, poorly fitted or top-dose-only effect; inactive = flat fitted curve, though single readings scatter.

Tests used:
[1] = tested on: PC26; experiment: qHTS profiling for inhibitors of Plasmodium falciparum proliferation (AID 504749); also: potency is read from the fitted curve at half-maximal effect; conditions: P. falciparum in erythrocytes, SYBR Green DNA, 72 h; series mostly up to 28.7 µM
Method in brief: (§1)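 SYBR Green fluorescence (ex 485 nm, em 535 nm) reports parasite DNA after 72 h compound exposure of infected red cells at 0.3% parasitemia, 2.5% hematocrit; signal normalized to 0.29 uM artemisinin and vehicle wells.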

[2] = tested on: PC49; experiment: as above; conditions: P. falciparum in erythrocytes, SYBR Green DNA, 72 h; series mostly up to 28.7 µM
Method in brief: as §1

[3] = tested on: KB-3-1; experiment: Cytotoxic Profiling of Annotated Libraries Using Quantitative High-Throughput Screening (AID 1296008); conditions: Five cell lines viability, CellTiter-Glo ATP luminescence, 48-72 h; max response: hits give low values; also: % is scaled to controls: 0 for no effect and ±100 for the full control effect
Method in brief: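 Cells exposed to compounds for 48 or 72 hr at 37 degrees Celsius. Viability read as ATP-coupled luminescence with CellTiter-Glo after 10 min at room temperature.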

[4] = tested on: SC27B; experiment: qHTS profiling for inhibitors of Plasmodium falciparum proliferation (AID 504749); also: potency is read from the fitted curve at half-maximal effect; conditions: P. falciparum in erythrocytes, SYBR Green DNA, 72 h; series mostly up to 28.7 µM
Method in brief: as §1

[5] = tested on: TAB109; experiment: as above; conditions: P. falciparum in erythrocytes, SYBR Green DNA, 72 h; series mostly up to 28.7 µM
Method in brief: as §1

[6] = tested on: TAB113; experiment: as above; conditions: P. falciparum in erythrocytes, SYBR Green DNA, 72 h; series mostly up to 28.7 µM
Method in brief: as §1

[7] = tested on: TAB165; experiment: as above; conditions: P. falciparum in erythrocytes, SYBR Green DNA, 72 h; series mostly up to 28.7 µM
Method in brief: as §1
Also: nearly all actives have a fitted effect of over 60% in size.

Cn1c(O)c(N=NC(N)=S)c2ccccc21
inactive: Potency [1] | Potency [2] | max response [3] 8.19%

CC1=C[C@H](O)CC(C)(C)[C@H]1/C=C/C(C)=C/C=C/C(C)=C/C=C/C=C(C)/C=C/C=C(C)/C=C/C1=C(C)C[C@@H](O)CC1(C)C
inactive: max response [3] -11%

CC[C@@H](C(=O)[C@@H](C)[C@@H](O)[C@H](C)[C@@H]1O[C@@H]([C@@H](CC)C(=O)O)CC[C@@H]1C)[C@H]1O[C@]2(C=C[C@@H](O)[C@]3(CC[C@@](C)([C@H]4CC[C@](O)(CC)[C@H](C)O4)O3)O2)[C@H](C)C[C@@H]1C
inactive: max response [3] -24.3%

CCCCCc1ccc(C)cc1O
inactive: Potency [1] | Potency [2] | Potency [4] | Potency [5] | Potency [6] | max response [3] -0.225%

COc1c(O[C@@H]2O[C@H](CO)[C@@H](O)[C@H](O)[C@H]2O)cc2c(c1OC)-c1ccc(SC)c(=O)cc1[C@@H](NC(C)=O)CC2
inactive: max response [3] 48.2%

C[N@+]12CCCC[C@@H]1CCC(=C(c1cccs1)c1cccs1)C2
inactive: max response [3] -14.7%

CS(=O)(=O)c1ccc([C@@H](O)[C@@H](COC(=O)CN)NC(=O)C(Cl)Cl)cc1
inactive: Potency [1] | Potency [2] | Potency [4] | Potency [6] | max response [3] -15.1%
active: Potency [5] 8.91 µM

CO/N=C(\C(=O)N[C@@H]1C(=O)N2C(C(=O)O)=C(CSc3nc(C)c(CC(=O)O)s3)CS[C@H]12)c1csc(N)n1
inactive: max response [3] 2.01%

NC[C@H]1O[C@H](O[C@H]2[C@H](O)[C@@H](O[C@H]3O[C@H](CO)[C@@H](O)[C@H](N)[C@H]3O)[C@H](N)C[C@@H]2N)[C@H](O)[C@@H](O)[C@@H]1O
inactive: max response [3] 14.5%

CN[C@@H]1[C@@H](O)[C@@H](O[C@@H]2[C@@H](O)[C@H](O[C@H]3O[C@H](CN)[C@@H](O)[C@H](O)[C@H]3O)[C@@H](N)C[C@H]2NC(=O)C(O)CN)OC[C@]1(C)O (stereo partly specified)
inactive: max response [3] 36%

O=C1c2ccccc2C(=O)C1c1ccc(F)cc1
inactive: Potency [1] | Potency [2] | Potency [4] | Potency [5] | Potency [6] | Potency [7] | max response [3] -8.05%

CCCCCCCCCC(=O)NO
inactive: Potency [1] | Potency [2] | Potency [4] | Potency [5] | Potency [6] | Potency [7] | max response [3] -3.47% and -15%

CC/C=C\C/C=C\C/C=C\C/C=C\C/C=C\C/C=C\CCC(=O)O
inactive: Potency [1] | Potency [2] | Potency [4] | Potency [5] | Potency [6] | Potency [7] | max response [3] 0.95%

F[Si-2](F)(F)(F)(F)F
inactive: Potency [1] | Potency [2] | Potency [4] | Potency [5] | Potency [6] | Potency [7] | max response [3] 6.45%

CCN(CC)C(=S)S
inactive: Potency [1] | Potency [2] | Potency [4] | Potency [5] | Potency [6] | Potency [7] | max response [3] 3.72%

CC1CCCCN1CCCOC(=O)c1ccccc1 (stereo unspecified)
inactive: Potency [1] | Potency [2] | Potency [4] | Potency [5] | Potency [6] | Potency [7] | max response [3] 7.8%

c1ccc2c(c1)OCC(CN1CCCCC1)O2 (stereo unspecified)
inactive: Potency [1] | Potency [2] | Potency [4] | Potency [5] | Potency [6] | Potency [7] | max response [3] -16%
